Laboratory results published in PMC6212790, “How bacterial xenogeneic silencer rok distinguishes foreign from self DNA in its resident genome”.
Whole data set: some 33,000 sequences, median “e-score” near -0.037, cut for the highest 2% near 0.34. The sample as a whole holds a higher share of the highest values than the screen did.

Target: T1, GST-Rok (full length) (Bacillus subtilis subsp. subtilis str. …, UniProt O34857 1-191)
T1 sequence: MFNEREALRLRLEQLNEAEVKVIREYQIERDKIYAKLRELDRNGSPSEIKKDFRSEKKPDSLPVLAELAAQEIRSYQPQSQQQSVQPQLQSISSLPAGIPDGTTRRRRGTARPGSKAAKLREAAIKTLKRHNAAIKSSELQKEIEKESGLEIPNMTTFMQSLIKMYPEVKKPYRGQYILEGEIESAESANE
Assay: protein binding microarray; Rok is a gene silencer of Bacillus subtilis; high values mean tight binding
Settings: protein: recombinant; tags: GST (pTH5325, pDEST15-Magic modified); dsDNA, one strand shown
In short: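 Each has a 25-mer constant primer and a 35-mer variable part from a de Bruijn sequence of order 10, covering every non-palindromic 8-mer at least 32 times (palindromic 16). Preference for each 8-mer is given as a rank-based, unitless enrichment score (E-score). Its range runs from 0.5 (most favored) to −0.5 (most disfavored).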

| Sequence | binding signal [E-score] |
| --- | --- |
| TTGTACAA | 0.387 |
| CGCGGCAA | 0.00655 |
| ACAAATTA | 0.338 |
| CCGGCTGA | -0.0957 |
| TAGTATAA | 0.404 |
| ACTGGCCG | 0.00991 |
| ACTCGCAC | -0.112 |
| ATAAATAG | 0.322 |
| GCTATCAC | 0.244 |
| TAGCTAAA | 0.214 |
| CTAAGCCA | 0.0287 |
| ATAGAATG | 0.181 |
| CCGACTAA | 0.0388 |
| ATACATAC | 0.372 |
| CAGCGTGA | -0.12 |
| GGGATTGA | -0.112 |
| AGGTGAGC | -0.0616 |
| CCAAATAG | -0.0889 |
| TATCTACA | 0.348 |
| CTAATCGC | 0.18 |
| ACATAGAT | 0.346 |
| GAGTTTCA | -0.16 |
| ACTATACT | 0.26 |
| TAATTCCA | 0.213 |
| TGTTGTAA | 0.142 |
| AATCTATC | 0.377 |

| Sequence | binding signal [E-score] |
| --- | --- |
| CAAGTAGA | 0.286 |
| AATATAAA | 0.266 |
| AACGTAGA | 0.17 |
| CATATTAC | 0.289 |
| ATAGGTGA | 0.0572 |
| ACATATTA | 0.345 |
| ACACTAGT | 0.32 |
| AAGTACTG | 0.114 |
| AGTTCTAC | 0.383 |
| TCTTTCCA | -0.0837 |
| ATTCGAAG | 0.09 |
| ACACATGA | 0.211 |
| CTATATGC | 0.185 |
| GTATATGA | 0.216 |
| CTAGTTGA | 0.226 |
| ATTCTAGC | 0.257 |
| ATATAGAA | 0.354 |
| ACTATAAA | 0.341 |
| CTAATATC | 0.255 |
| TAAGGTAA | 0.0381 |
| TAATAGGA | 0.202 |
| ACTGTACT | 0.209 |
| CGAATCTA | 0.305 |
| ATACTCTC | -0.0829 |
| TACTACTA | 0.428 |
| ACAAATAT | 0.402 |

| Sequence | binding signal [E-score] |
| --- | --- |
| TACATATA | 0.347 |
| AAGCTTGT | 0.0413 |
| ATTAAGAC | -0.0587 |
| ACTCGGTC | -0.0736 |
| AGATTACG | 0.17 |
| TACTAGGA | 0.183 |
| CGCCTTCA | 0.0118 |
| TACGTATA | 0.35 |
| AATACTAA | 0.37 |
| CTGAGATA | 0.0758 |
| CATATGCA | 0.117 |
| AGTCATAC | 0.018 |
| CACCATCG | -0.0961 |
| ACTAGTAT | 0.422 |
| CTACATAG | 0.153 |
| ACATGCCA | 0.0568 |
| AGCACTGC | -0.181 |
| GACCATAA | -0.0227 |
| AGATTCAA | 0.0974 |
| CGACTGAC | 0.00526 |
| ATAGTAAG | 0.282 |
| CTTCGAAA | -0.139 |
| AGTGATAG | 0.377 |
| CAAATTAC | 0.356 |
| AACATTAA | 0.133 |
| AAGCAAAA | 0.0376 |

| Sequence | binding signal [E-score] |
| --- | --- |
| ATAGCCTC | -0.165 |
| AGTACTCA | 0.0122 |
| CAAGTCAA | 0.171 |
| ATGATAGG | 0.0932 |
| CTTGTTTC | 0.0903 |
| GCTCCATA | 0.0969 |
| ATTGATCA | 0.101 |
| GGATATAA | 0.271 |
| CCTATATC | 0.00873 |
| CTCTCACA | -0.156 |
| AATACTAG | 0.341 |
| ATATATAC | 0.396 |
| ATAACTTG | 0.289 |
| AAATTACG | 0.194 |
| ACCTTATC | 0.155 |
| AATTTCGA | 0.352 |
| GATATACA | 0.25 |
| TGTAGACA | 0.159 |
| GATACTAA | 0.307 |
| CACTCAAC | -0.00301 |
| GAGCCCAA | -0.192 |
| GATTCTAC | 0.393 |
| ATATTTAC | 0.379 |
| TCTAACAA | 0.0589 |
| AAGCTAGC | 0.137 |
| CATACTTC | 0.191 |

| Sequence | binding signal [E-score] |
| --- | --- |
| GCTATCAA | 0.164 |
| GCTCCGGA | -0.102 |
| CAGCCCGG | -0.158 |
| GTATAAAC | 0.16 |
| TAGCGTAA | 0.144 |
| GATATAGA | 0.228 |
| AAGGTAGC | 0.133 |
| TATACAAA | 0.402 |
| TACCTAAA | 0.37 |
| AGGATCAC | -0.0581 |
| CCATATAC | 0.251 |
| AAATGCTC | -0.142 |
| AACGCCCT | -0.11 |
| GTAGTTAA | 0.431 |
| ACGAGCTA | -0.107 |
| AATAATAA | 0.364 |
| ATAGATTA | 0.301 |
| AGACCGTC | -0.193 |
| ACCGCACT | 0.0535 |
| CAATTATC | 0.2 |
| CAAGTATA | 0.204 |
| TAATACTA | 0.419 |
| AAGTAGAT | 0.374 |
| TCCCCAAA | -0.169 |
| CATATGTC | -0.0495 |
| ACATAAGT | 0.127 |

| Sequence | binding signal [E-score] |
| --- | --- |
| ACAAACTC | 0.155 |
| CGTACAAC | 0.103 |
| GTAATATA | 0.391 |
| AATGGTAT | 0.309 |
| AGCAGCAG | -0.124 |
| GAACCAGC | -0.148 |
| ATAATAAC | 0.312 |
| ACCGATAC | 0.117 |
| GATATAAA | 0.33 |
| CCTGTAGA | 0.0279 |
| GTAGACAA | -0.0127 |
| AAATGATT | -0.0952 |
| GTCTACCA | 0.0944 |
| AACTAATA | 0.357 |
| CCAATTGC | 0.145 |
| GACATACA | 0.0575 |
| CGTAATAA | 0.27 |
| AGCGGTAG | 0.34 |
| AGATAGTA | 0.347 |
| ACTTCGGA | -0.0792 |
| TATGTACA | 0.378 |
| ACCATGTG | -0.159 |
| GGTATAGA | 0.222 |
| AACTTTGA | -0.0517 |
| CTGTCCAC | -0.116 |
| CAAACGAA | 0.108 |

| Sequence | binding signal [E-score] |
| --- | --- |
| AAACTATC | 0.412 |
| ATAATGTC | 0.175 |
| CTGCAATA | 0.13 |
| AACTAGGG | -0.00258 |
| GTGTATAA | 0.246 |
| GGAGTTTA | 0.0513 |
| CCGGTAGA | 0.229 |
| AGTAGTAC | 0.336 |
| TAATATCA | 0.338 |
| TAAAATTA | 0.199 |
| CGTGATAA | 0.124 |
| GGTATTCA | -0.0162 |
| AAGTTTGA | -0.0342 |
| AGCGGGGA | -0.076 |
| AATTACCC | 0.215 |
| ATATAAAA | 0.288 |
| GCCTACAA | 0.107 |
| AAACTAAG | 0.345 |
| GAATTTAA | 0.0678 |
| AAATTACA | 0.301 |
